According to the supplement of paper PMC11417369:
Over roughly 25,000 sequences, “ln(normalized median fluorescence intensity)” has its median near 9.3; the highest 2% begin near 10. This is one part of a sample in which the highest values are shown more often than they occur.

Each sequence was assayed on PF3D7_0420300 AP2 domain 1 (GST-tagged) (assay: gcPBM binding intensity (ln(normalized median fluorescence intensity)); higher = stronger DNA binding).
Method in brief: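 Binding intensity is defined as the maximum Masliner-normalised natural-log median intensity across replicate spots for either probe orientation. It was measured on an Agilent 4 × 180k array of primer-extended double-stranded 36-bp intergenic genomic probes and negative controls, to which GST-tagged P. falciparum DNA-binding domains made in E. coli were applied for 1 h in 1× PBS with 1% milk, 0.2 mg/ml BSA, 0.5% salmon testes DNA and 0.03% Triton X-100. Detection was by Alexa488 anti-GST antibody and scanning at 488 nm.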

Sequence | gcPBM binding intensity (ln)
GCAAATCTTATATGAAGTACATATCTTATAAATAAA [XGTACX_site6903] | 8.96
TATTAATACAGACACACACACACACTAATTAAAATA [CACACA_site7967] | 10.1
TACAGATAAAAGTACACACACACACCGATATATATA [CACACA_site4675] | 10.2
CAGATAGACTTATATGCATGCATTCACATACCAACA [TGCATGCA_site163] | 9.27
TATATATAGAAACACACACACACATATATATATATA [CACACA_site4116] | 9.96
AATAAATATAAATACACACCCATATATATATATATA [CACACA_site5436] | 9.45
AAAAAAAAAAAAAAAAGTACGTATCAAAGCATCAAA [XGTACX_site880] | 9.42
AAAACACTTATGGATTGTACAATAAAAATTATATTA [XGTACX_site7042] | 9.26
GTTTGTATGTCCAAATGTACATATGATTTTATGAAA [XGTACX_site6595] | 9.2
TTCATTCAAATTAACGTGCACATTATTAGTAAAAAC | 9.08
TATCATTTCATATCAAGTACAAACATTTTACATATA [XGTACX_site5307] | 9.12
ATAAAACAAAAACACACACACATACACAAAAAAAAA [CACACA_site3848] | 10.2
AAAGAAAAATTAACATGTACAAAAATTACTTGTTCA [XGTACX_site6725] | 9.21
ATGGACAAAAAATATATACACACGAGGAAACCAACA [CACACA_site3726] | 10.1
AATAAATAAATAAATATATATATATATATATATATA [CACACA_negctrl_site708] | 8.86
TTTCCCATAGGAAAAACACACATATATTATATATAA [CACACA_site1981] | 9.12
TAGATACATAAACACACACACACATACATATATACA [CACACA_site9139] | 10.3
AATATAAAAATGTTTACACACACACGGAAATATATT [CACACA_site7226] | 10.1
ATAAATTAAAAACACACACACATCTGGATACCCCTA [CACACA_site5780] | 10.1

Sequence | gcPBM binding intensity (ln)
GAGTAAAAATTAAAATGTACATATTATATATATTTA [XGTACX_site1319] | 9.09
AAAAAAAAAAATTACACACATACATATAATAATAAT [CACACA_site2193] | 9.85
TATAAGAGAATATATACACACAAAAATATATACAGT [CACACA_site1668] | 9.89
TATAGTGATATATACACACACTTGTCTTGTAAAAAT [CACACA_site6594] | 9.53
ATTTCACAGAGACACACACACAATATATTTCCTTTT [CACACA_site7773] | 9.94
TACTCCTCAATATTATGTACATATAATAGTTATAAA [XGTACX_site8551] | 9.23
AAAGAAAAAAAAAACACACACACACCCATTCAATAT [CACACA_site38] | 10.2
AAAAAAAAAAAAAACACACACATATATATATATATA [CACACA_site1891] | 9.55
TAATATTTTATTTTTGTTGTGGATCCAAAAAAAAAA [CACACA_negctrl_site846] | 8.76
ATTTGGCATAAACACACACACACACCCACCCACATA [CACACA_site8096] | 10.4
GGTGGTGGTGGGTGGGTGCTTCTATTATTATATTAT [GTGCAC_site9391] | 10.7
TTTGTTATGGTTTTCTCACACATATATATATATATA [CACACA_site4617] | 9.5
AGATTTAAATATCATACACACTTTATATATAATACA [CACACA_site4688] | 9.35
ATATAATATATATATAAACACACAAAAAAAATTATA [CACACA_site8434] | 9.63
TATAATCATAAATACACACACATATATATATATATA [CACACA_site5224] | 9.54
CGTATATATATATACACACACATATATATATGTAAA [CACACA_site195] | 9.69
CATATATACGCATACACACACACACCCACACCCACA [CACACA_site1725] | 10.2
CACACGCACGGACACACACACAAAAAAAAAAAGAAA [CACACA_site6378] | 9.7
ATATAATTATATTCCATACACACATATATTTAAAGG [CACACA_site2958] | 9.42

Sequence | gcPBM binding intensity (ln)
AATATTAAAGAATAATGTACAAAATAAAAGCAAAGA [XGTACX_site3550] | 9.86
AATGGCAAAATAGGCACACACACATATACATATATA [CACACA_site1058] | 10.1
CACCCATACAGACATACACACACATATATATTAATA [CACACA_site8077] | 9.87
TGTAGTCTGGAGAAAAGTACATAGTATCTGGTAGCT [XGTACX_site2031] | 9.32
AAGTGTCAAAGTTACACACACAAACTTGTCATTTTT [CACACA_site837] | 9.75
AAAACTTTTTTAACAGAAAAATAGGGATACAATATA [CACACA_negctrl_site1708] | 9.35
GCATATGTTCAGCGTTGTACATAAAAAAAAACATAT [XGTACX_site5974] | 9.07
TTCGGAAAAATTAAAGCACACAAAAAAAAATAAAAA [CACACA_site8296] | 9.45
TTTTTTATATATGTGTGTGTGTGTGTGTCAAGTTTA [GTGCAC_negctrl_site460] | 10.3
TATATAAATAAACACACACACACCTTATAATTATTA [CACACA_site9345] | 9.93
ATATATTATTTCTAGTGTACATACCCATATATAATA [XGTACX_site8902] | 9.46
AAAACACCCAAACACACACACACATATATATATATA [CACACA_site9119] | 10.1
TATACATACATACATACACACACACCGATATATACA [CACACA_site8184] | 10.2
AATTTTATATATATATGTACATATTTATATGCTTAT [XGTACX_site8180] | 9.4
CACAGACACGGACACACACACATATATAATATATAT [CACACA_site4495] | 9.98
ATAGTAATAGAATGATTGCACTTAAATTTTCCCTCT | 9.19
TACATAAATTAAAACACACACACACTAATAAAAAAA [CACACA_site8712] | 10.1
AAATAACACTAATGATGTACTCAACTATTTATAATT [XGTACX_site8183] | 9.47
TATAAATAAAGACACACACACATATAAATAAATATA [CACACA_site7155] | 10.1
